The values that follow come from the supplement of paper PMC10646978.

± gives the standard deviation.

Holding throughout (conditions): modulator concentration 10 µM
Experiment [1] deals with RAW-Dual (murine macrophage reporter line). Briefly: NF-kB reporter (SEAP) activity fold change vs agonist alone; higher = enhanced NF-kB activity. A digest of the protocol: (§1)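 Compound reached 10 μM final in each well by pin transfer, onto RAW-Dual murine macrophage reporter cells seeded at 50 000 per well in 384-well plates. After 1 hour at 37 °C, the cells were stimulated overnight with a PRR agonist. SEAP in the supernatant was read with QUANTI-Blue at 620 nm absorbance for NF-κB, and Lucia luciferase was read with QUANTI-Luc luminescence for IRF. Each signal was turned into fold change against the mean agonist-only control on the same plate, and two replicate plates were averaged with propagated errors.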

The test system is the same in experiment [2]. Briefly: IRF reporter (Lucia luciferase) activity fold change vs agonist alone; higher = enhanced IRF activity. In outline: as §1
For experiment [3] the test system is unchanged. Briefly: viability score (confluency relative to resting cells, overnight) (fraction); higher = more viable, active = viable (0.7 or more). In outline:
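In 384-well plates, RAW-Dual macrophages received compound at a final 10 μM overnight. Two confluency masks were then made with IncuCyte software from IncuCyte images of all imaged wells. The viability score is defined as confluency relative to resting cells. Passing the cutoff required both masks to lie above 70% of resting cells.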

Setting [4] is: agonist: CpG ODN 1826 0.5 ug/mL.

On to `COc1ccc(C(=O)Nc2nc(C)c(C)s2)cc1OC`, for which the NF-kB reporter in experiment [1] (setting [4]) was found to be 0.904 ± 0.093; in experiment [1] (agonist: LPS 0.1 ug/mL) it was 1.02 ± 0.056; in experiment [1] (agonist: MPLA […]), 0.994 ± 0.064. The IRF reporter in experiment [2] (agonist: 3'3'-cGAMP 10 ug/mL) came to 0.981 ± 0.024; in experiment [2] (agonist: LPS 0.1 ug/mL) it was 1.55 ± 0.26; in experiment [2] (agonist: MPLA […]), 1.16 ± 0.27. Further, the viability score in experiment [3] was 1.01 (active).
For `NC(=O)c1nc(F)cnc1O`, the NF-kB reporter in experiment [1] (setting [4]) stood at 1.06 ± 0.25; in experiment [1] (agonist: LPS 0.1 ug/mL) it was 1.04 ± 0.051; in experiment [1] (agonist: MPLA […]), 2.37 ± 1.4. Moreover, the IRF reporter in experiment [2] (agonist: 3'3'-cGAMP 10 ug/mL) came to 0.897 ± 0.031; in experiment [2] (agonist: LPS 0.1 ug/mL), 1.27 ± 0.14; in experiment [2] (agonist: MPLA […]), 1.39 ± 0.14. Moreover, the viability score in experiment [3] was 1.01 (active).
In the case of `CN1CC(O)C2=C/C(=N/NC(N)=O)C(=O)C=C21` (stereo unspecified), the values for the NF-kB reporter in experiment [1] (setting [4]), in experiment [1] (agonist: LPS 0.1 ug/mL) and in experiment [1] (agonist: MPLA […]) were 0.855 ± 0.048, 1 ± 0.084 and 0.927 ± 0.065, respectively. For the same molecule, the IRF reporter was 0.99 ± 0.046 in experiment [2] (agonist: 3'3'-cGAMP 10 ug/mL), 1.09 ± 0.18 in experiment [2] (agonist: LPS 0.1 ug/mL) and 1.24 ± 0.44 in experiment [2] (agonist: MPLA […]). Also, the viability score in experiment [3] was 0.665 (inactive).
On to `CCN(CC)c1nc(Nc2ccc([N+](=O)[O-])cc2)nc(N(CC)CC)n1`, for which the NF-kB reporter in experiment [1] (setting [4]) was 0.635 ± 0.04; in experiment [1] (agonist: LPS 0.1 ug/mL) it was 1.07 ± 0.069; in experiment [1] (agonist: MPLA […]), 0.953 ± 0.058. The IRF reporter in experiment [2] (agonist: 3'3'-cGAMP 10 ug/mL) is 0.972 ± 0.044; in experiment [2] (agonist: LPS 0.1 ug/mL) it was 1.16 ± 0.12; in experiment [2] (agonist: MPLA […]) it was 1.01 ± 0.12. In experiment [3], the viability score was 0.998 (active).
With `Br.O=S(=O)(c1ccc(-c2csc(Nc3ccc(Cl)cc3)n2)cc1)N1CCCC1`, the NF-kB reporter in experiment [1] (setting [4]) came out at 0.941 ± 0.15; in experiment [1] (agonist: LPS 0.1 ug/mL) it was 1.04 ± 0.13; in experiment [1] (agonist: MPLA […]), 0.869 ± 0.069. For the same molecule, the IRF reporter worked out at 0.885 ± 0.026 in experiment [2] (agonist: 3'3'-cGAMP 10 ug/mL), 1.19 ± 0.17 in experiment [2] (agonist: LPS 0.1 ug/mL) and 1.48 ± 0.28 in experiment [2] (agonist: MPLA […]). Also, in experiment [3], the viability score was 0.991 (active).
`O=C(O)c1cc(O)c2ccccc2n1`: the NF-kB reporter in experiment [1] (setting [4]) was found to be 1.23 ± 0.3; in experiment [1] (agonist: LPS 0.1 ug/mL), 1.13 ± 0.11; in experiment [1] (agonist: MPLA […]), 1 ± 0.064. In addition, the IRF reporter turned out to be 1.01 ± 0.057 in experiment [2] (agonist: 3'3'-cGAMP 10 ug/mL), 1.21 ± 0.14 in experiment [2] (agonist: LPS 0.1 ug/mL) and 1.38 ± 0.14 in experiment [2] (agonist: MPLA […]). Besides, the viability score in experiment [3] is 0.991 (active).
For the molecule `CCN(CC)CCOC(=O)c1ccc(N)cc1.Cl`, the NF-kB reporter in experiment [1] (setting [4]) came out at 1.29 ± 0.2; in experiment [1] (agonist: LPS 0.1 ug/mL), 1.08 ± 0.26; in experiment [1] (agonist: MPLA […]) it was 1.89 ± 0.82. Also, the values for the IRF reporter in experiment [2] (agonist: 3'3'-cGAMP 10 ug/mL), in experiment [2] (agonist: LPS 0.1 ug/mL) and in experiment [2] (agonist: MPLA […]) were 0.923 ± 0.039, 1.22 ± 0.43 and 1.16 ± 0.13, respectively. Moreover, the viability score in experiment [3] is 0.996 (active).
Regarding `CN1CCN(CCCN2c3ccccc3Sc3ccc(Cl)cc32)CC1` [Prestw-399], the NF-kB reporter in experiment [1] (setting [4]) came out at 0.442 ± 0.026; in experiment [1] (agonist: LPS 0.1 ug/mL), 0.845 ± 0.073; in experiment [1] (agonist: MPLA […]), 1.73 ± 0.048. In addition, the IRF reporter amounted to 1.23 ± 0.051 in experiment [2] (agonist: 3'3'-cGAMP 10 ug/mL), 1.1 ± 0.085 in experiment [2] (agonist: LPS 0.1 ug/mL) and 1.46 ± 0.15 in experiment [2] (agonist: MPLA […]). For the same molecule, the viability score in experiment [3] is 0.114 (inactive).
For `Cc1nnc(C(=O)NC(C)(C)c2nc(C(=O)NCc3ccc(F)cc3)c(O)c(=O)n2C)o1`, the NF-kB reporter in experiment [1] (setting [4]) was 1.08 ± 0.19; in experiment [1] (agonist: LPS 0.1 ug/mL), 1.09 ± 0.13; in experiment [1] (agonist: MPLA […]) it was 0.935 ± 0.056. In addition, the IRF reporter is 0.878 ± 0.029 in experiment [2] (agonist: 3'3'-cGAMP 10 ug/mL), 1.27 ± 0.15 in experiment [2] (agonist: LPS 0.1 ug/mL) and 0.988 ± 0.076 in experiment [2] (agonist: MPLA […]). Moreover, in experiment [3], the viability score is 0.992 (active).
For `CCC(=O)Nc1ccc(S(=O)(=O)N2CCSC(c3ccccc3C)CC2)c(C)c1` (stereo unspecified), the figures for the NF-kB reporter in experiment [1] (setting [4]), in experiment [1] (agonist: LPS 0.1 ug/mL) and in experiment [1] (agonist: MPLA […]) were 0.688 ± 0.045, 0.88 ± 0.11 and 0.937 ± 0.087, respectively. In addition, the IRF reporter in experiment [2] (agonist: 3'3'-cGAMP 10 ug/mL) amounted to 0.412 ± 0.018; in experiment [2] (agonist: LPS 0.1 ug/mL), 0.996 ± 0.085; in experiment [2] (agonist: MPLA […]), 0.988 ± 0.17. For the same molecule, the viability score in experiment [3] was 0.994 (active).
For `O=S(=O)(c1cccc2ccccc12)n1cnc2ccccc21`, the NF-kB reporter came to 1.1 ± 0.084 in experiment [1] (setting [4]), 1.06 ± 0.11 in experiment [1] (agonist: LPS 0.1 ug/mL) and 0.998 ± 0.1 in experiment [1] (agonist: MPLA […]). Besides, the IRF reporter in experiment [2] (agonist: 3'3'-cGAMP 10 ug/mL) was found to be 0.944 ± 0.089; in experiment [2] (agonist: LPS 0.1 ug/mL) it was 1.26 ± 0.25; in experiment [2] (agonist: MPLA […]), 1.33 ± 0.26. Also, in experiment [3], the viability score was 1.01 (active).
Regarding `O=C1CC(c2ccc(O)cc2)Oc2cc(O)cc(O)c21` (stereo unspecified), the values for the NF-kB reporter in experiment [1] (setting [4]), in experiment [1] (agonist: LPS 0.1 ug/mL) and in experiment [1] (agonist: MPLA […]) were 1.31 ± 0.34, 1.27 ± 0.17 and 1.21 ± 0.077, respectively. For the same molecule, the values for the IRF reporter in experiment [2] (agonist: 3'3'-cGAMP 10 ug/mL), in experiment [2] (agonist: LPS 0.1 ug/mL) and in experiment [2] (agonist: MPLA […]) were 0.746 ± 0.031, 1.09 ± 0.14 and 1.13 ± 0.11, respectively. Moreover, in experiment [3], the viability score was 1 (active).
On to `Cn1cnc2cc(NCc3nc4ccccc4n3C)ccc21`, for which the NF-kB reporter in experiment [1] (setting [4]) is 0.818 ± 0.065; in experiment [1] (agonist: LPS 0.1 ug/mL) it was 1.03 ± 0.078; in experiment [1] (agonist: MPLA […]), 1.01 ± 0.039. Further, the IRF reporter was 0.955 ± 0.17 in experiment [2] (agonist: 3'3'-cGAMP 10 ug/mL), 1.03 ± 0.15 in experiment [2] (agonist: LPS 0.1 ug/mL) and 1.03 ± 0.24 in experiment [2] (agonist: MPLA […]). In experiment [3], the viability score is 1 (active).
